The results in this text go back to PubChem BioAssay (Tox21).

Records with an inconclusive call do not appear. Active and inactive are the calls of the source. Calls follow the shape of the dose curve; as a rule, active = well fitted cell-killing curve with a large enough effect in the repeat runs; inconclusive = weak or mixed curves; inactive = flat fitted curve, though single readings scatter.
% is scaled to controls: 0 for no effect and ±100 for the full control effect.

This assay can be described thus: qHTS RealTime-Glo MT Cell Viability Assay in HepG2 cells - 32 hour (AID 1224877). Also: nearly all actives have a fitted effect of over 55% in size. To be noted: RealTime-Glo luminescence; series mostly up to 76.8 µM; activity change, negative = cytotoxic: at the top concentration. The text has this:
U.S. Tox21 Program National Center for Advancing Translational Sciences [NCATS] NIH Chemical Genomics Center [NCGC] U.S. Environmental Protection Agency [EPA] National Institutes of Environmental Health Sciences [NIEHS] National Toxicology Program [NTP] U.S. Food and Drug Administration [FDA] Tox21 Assay Overview: Measure of cell viability is critical in the cell-base assay. Analysis of cell viability is necessary for the characterization of cell responses to cytotoxic drugs and environmental stress. A RealTime-Glo MT Cell Viability Assay to monitor cell viability in real time of continues cell culture during 40 hours of compound treatment was used to screen Tox21 10K library compounds in HepG2 cells. The RealTime-Glo MT Cell Viability Assay is a nonlytic, homogeneous, bioluminescent method to measure cell viability in real time using a simple, plate-based method. The assay involves adding NanoLuc luciferase and a cell-permeant prosubstrate to cells in culture. Viable cells reduce the proprietary prosubstrate to generate a substrate for NanoLuc luciferase. This substrate diffuses from cells into the surrounding culture medium, where it is rapidly used by the NanoLuc Enzyme to produce a luminescent signal. The signal correlates with the number of viable cells, making the assay well suited for cytotoxicity studies.
Tox21 Assay Protocol Summary: The mixture of HepG2 cell suspension and reagents were dispensed at 600cells/6 ul/well in 1536-well tissue culture treated black solid bottom plates using a Multidrop dispenser. After the assay plates were incubated at a 37 C/5% CO2 incubator for 5 hours, 23 nL of compounds dissolved in DMSO, positive and negative controls was transferred to the assay plate by a pintool work station. The plates were incubated at 37 C for 40 hours. The luminescence intensity were measured at 0h, 8h, 16h, 24h, 32h and 40h time points using ViewLux plate reader during compound treatment.
For `Cc1ccccc1C(N)=O`, the “activity change, negative = cytotoxic” value is 3.36% (inactive).
As for `CCC(C)C(C)=O` (stereo not given), the figure is -2.11% (inactive); as for `CCC(C)OC(C)CC` (stereo not given), -10.4% (inactive); as for `CC(=O)CC(=O)Nc1ccc(C)cc1C`, 0.664% (inactive).
For `COc1nc(N)nc2nc[nH]c12` the value was -0.696% (inactive).
For `O=C(O)c1cc2ccccc2nc1C(=O)O` the value was -1.91% (inactive); for `CC(C)OC(=O)CCC(=O)OC(C)C`, -0.192% (inactive); for `COP(=O)(O)OP(=O)(O)OC`, 0.721% (inactive).
In the case of `CCNC(=O)NCc1cccc(Cl)c1`, the “activity change, negative = cytotoxic” value is 3.16% [at 35.3 µM] (inactive).
Regarding `COC(=O)/C=C\C(=O)O`, the “activity change, negative = cytotoxic” value is 0.289% (inactive).
For `C=CC(=O)OCC1CCCO1` (stereo not given) the value was 3.11% (inactive).
For `CO[C@@]1(NC(=O)Cc2cccs2)C(=O)N2C(C(=O)O)=C(COC(N)=O)CS[C@@H]21`, the “activity change, negative = cytotoxic” value is 0.825% [at 35.3 µM] (inactive).
As for `CC(=O)O[Si](C)(OC(C)=O)OC(C)=O`, the figure is 1.35% (inactive); as for `O=C(O)CONC(=O)c1ccccc1`, 2.87% (inactive).
For `O=C1OCCO1` the value was -0.509% (inactive); for `O=C[O][Al]([O]C=O)[O]C=O`, 0.487% (inactive); for `c1ccc2c(CC3=NCCN3)cccc2c1`, 0.724% [at 35.3 µM] (inactive).
Take `CNCCS(=O)(=O)O`: the “activity change, negative = cytotoxic” value was -1.35% (inactive).
As for `O=C1c2ccccc2C(=O)c2cc(Cl)ccc21`, the figure is -5.12% [at 6.97 µM] (inactive); as for `CC(=O)c1cc(C)oc1C`, 2.12% (inactive); as for `CC(=O)O[C@@H]1CC2CCC1(C)C2(C)C` (stereo not given in full), 0.78% (inactive).
As for `CC(=O)OC1CCCCC1C(C)(C)C` (stereo not given), the figure is 1.84% (inactive); as for `CC1CCc2c(N3CCC(O)CC3)c(F)cc3c(=O)c(C(=O)O)cn1c23` (stereo not given), -0.989% [at 35.3 µM] (inactive).
As for `CCCC(CC)c1ccccc1` (stereo not given), the figure is -0.945% (inactive); as for `Cc1c(N)cccc1Cl`, 0.0673% (inactive).
On to `CC1=C(O)C(=O)C(C)O1` (stereo not given), for which the “activity change, negative = cytotoxic” value was 0.462% (inactive).
For `Cc1ccc2c(c1)C(=O)c1ccccc1C2=O` the value was -0.27% (inactive).
For `CO[Si](CCCn1c(=O)n(CCC[Si](OC)(OC)OC)c(=O)n(CCC[Si](OC)(OC)OC)c1=O)(OC)OC` the value was -1.26% [at 35.3 µM] (inactive); for `OCC1CCC(CO)CC1` (stereo not given), 2.55% (inactive); for `O=C(O)CCCCCC(=O)O`, 1.34% (inactive).
For `CCC(=O)Oc1ccc2c(c1)CC[C@@H]1[C@@H]2CC[C@@]2(C)[C@H]1C[C@@H](OC(=O)CC)[C@@H]2OC(=O)CC` the value was -5.35% [at 35.3 µM] (inactive); for `CC(C)CCOC(=O)c1ccccc1`, 5.27% (inactive); for `CC(C)OC(=O)OCOP(=O)(CO[C@H](C)Cn1cnc2c(N)ncnc21)OCOC(=O)OC(C)C`, 0.72% [at 35.3 µM] (inactive).
For the molecule `CN(C)CCOC(=O)C(c1ccccc1)C1(O)CCCC1` (stereo not given), the “activity change, negative = cytotoxic” value is 0.728% [at 35.3 µM] (inactive).
For `CCCSSCCC` the value was -0.777% (inactive); for `COC(=O)c1cccc(Cl)c1`, 0.245% (inactive); for `CC(C)CO`, 0.815% (inactive).
For `CC(=O)CC(=O)OC(C)(C)C` the value was 2.5% (inactive); for `C=CCOC(=O)CCCCCC`, -0.0376% (inactive).
As for `NCCOCCN`, the “activity change, negative = cytotoxic” value is 0.718% (inactive).
